We go through 4 compounds from PubChem BioAssay (EPA / NIEHS).

The source made the active and inactive calls. The calls were made as follows: active = hit-call score of the fitted dose curve at least 0.9, where 1 is the maximum; inactive = score below 0.9.

Read-out in assay [1]: Thrombomodulin, THBD (gene 7056)
Briefly: BSK_CASM3C_Thrombomodulin: BioMAP Diversity Plus: CASM3C Assay for Thrombomodulin Biomarker Activity (AID 2283051).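 Also: thrombomodulin protein level measured by ELISA 24 h after dosing.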 Conditions: primary human coronary artery smooth muscle cells; actives raise or lower the signal.

Read-out in assay [2]: Tissue Factor, F3 (gene 2152)
Description: BSK_CASM3C_TissueFactor: BioMAP Diversity Plus: CASM3C Assay for Tissue Factor Biomarker Activity (AID 2283052).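 Also: cell surface tissue factor protein level read by ELISA.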 The following applies: primary human coronary artery smooth muscle cells; actives raise or lower the signal.

Read-out in assay [3]: Interferon-gamma inducible Protein 10 (IP10), CXCL10 (gene 3627)
Description: BSK_hDFCGF_IP10: BioMAP Diversity Plus: hDFCGF Assay for Interferon-gamma inducible Protein 10 (IP10) Biomarker Activity (AID 2283053). The following applies: primary human foreskin fibroblasts; actives raise or lower the signal. In short, it runs like this: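 Chemical-treated human skin fibroblasts (primary) were sampled at 24 h for IP-10 by ELISA. Both increases and decreases relative to DMSO were scored.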

Read-out in assay [4]: Urokinase-type plasminogen activator receptor (uPAR), PLAUR (gene 5329)
Briefly: BSK_CASM3C_uPAR: BioMAP Diversity Plus: CASM3C Assay for Urokinase-type plasminogen activator receptor (uPAR) Biomarker Activity (AID 2283054).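 Also: cell-surface uPAR protein level quantified by ELISA.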 The following applies: primary human coronary artery smooth muscle cells; actives raise or lower the signal.

Read-out in assay [5]: Vascular cell adhesion molecule 1 (VCAM1), VCAM1 (gene 7412)
Briefly: BSK_CASM3C_VCAM1: BioMAP Diversity Plus: CASM3C Assay for Vascular cell adhesion molecule 1 (VCAM1) Biomarker Activity (AID 2283055).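 Also: VCAM-1 protein level quantified by ELISA on the cells.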 The following applies: primary human coronary artery smooth muscle cells; actives raise or lower the signal.

Read-out in assay [6]: Collagen III, COL3A1 (gene 1281)
Briefly: BSK_hDFCGF_CollagenIII: BioMAP Diversity Plus: hDFCGF Assay for Collagen III Biomarker Activity (AID 2283056). The following applies: primary human foreskin fibroblasts; actives raise or lower the signal. Summed up: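 Cells: human foreskin fibroblasts, primary. Dosing followed by 24 h incubation, then ELISA for collagen III. Both increases and decreases scored relative to DMSO.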

Read-out in assay [7]: Epidermal growth factor receptor (EGFR), EGFR (gene 1956)
Description: BSK_hDFCGF_EGFR: BioMAP Diversity Plus: hDFCGF Assay for Epidermal growth factor receptor (EGFR) Biomarker Activity (AID 2283057). The following applies: primary human foreskin fibroblasts; actives raise or lower the signal. In short, it runs like this: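 Cell-based multiplexed assay in primary human foreskin fibroblasts. EGFR is read by ELISA 24 h after treatment and compared with DMSO controls.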

Read-out in assay [8]: Interleukin-8 (IL8), CXCL8 (gene 3576)
Briefly: BSK_hDFCGF_IL8: BioMAP Diversity Plus: hDFCGF Assay for Interleukin-8 (IL8) Biomarker Activity (AID 2283058). The following applies: primary human foreskin fibroblasts; actives raise or lower the signal. In short, it runs like this:
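IL-8 levels from compound-treated primary human fibroblasts were read by ELISA at 24 h, with DMSO serving as baseline for bidirectional fitting.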

The nature of assay [9]: BSK_hDFCGF_Proliferation: Cell Proliferation Assessment in the BioMAP Diversity Plus: hDFCGF Assay (AID 2283059).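 Also: curves fitted for both rise and fall of signal versus DMSO baseline.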 The following applies: primary human foreskin fibroblasts. Summed up:
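Sub-confluent human foreskin fibroblast cultures receive test chemical […]. Relative cell number is quantified by sulforhodamine B staining (0.1%, after 10% TCA fixation) at 560 nm, with bidirectional fitting referenced to DMSO.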

Read-out in assay [10]: Macrophage colony-stimulating factor (MCSF), CSF1 (gene 1435)
Briefly: BSK_hDFCGF_MCSF: BioMAP Diversity Plus: hDFCGF Assay for Macrophage colony-stimulating factor (MCSF) Biomarker Activity (AID 2283060). Conditions: primary human foreskin fibroblasts; actives raise or lower the signal. Summed up: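 M-CSF levels, determined by ELISA, are taken at 24 h after dosing human skin fibroblasts. Responses in either direction are fitted with DMSO serving as the baseline.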

Assay [11] can be described thus: BSK_hDFCGF_SRB: Viability Assessment in the BioMAP Diversity Plus: hDFCGF Assay (AID 2283061).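 Also: cells exposed to compound for 24 h before the read.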 Conditions: primary human foreskin fibroblasts. Summed up: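 Cells were dosed with test chemical, cultured 24 h, fixed with 10% TCA, then stained with 0.1% SRB and read at 560 nm. The fibroblasts were human foreskin primary cells, and DMSO served as baseline.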
Read-out in assay [12]: TIMP metallopeptidase inhibitor 1 (TIMP1), TIMP1 (gene 7076)
Description: BSK_hDFCGF_TIMP1: BioMAP Diversity Plus: hDFCGF Assay for TIMP metallopeptidase inhibitor 1 (TIMP1) Biomarker Activity (AID 2283062). Conditions: primary human foreskin fibroblasts; actives raise or lower the signal. Summed up: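 Fibroblasts from human foreskin are treated with test chemical and harvested at 24 h. TIMP-1 is quantified by ELISA, and gain or loss of signal is scored against DMSO.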

Read-out in assay [13]: Monokine induced gamma interferon (MIG), CXCL9 (gene 4283)
Description: BSK_hDFCGF_MIG: BioMAP Diversity Plus: hDFCGF Assay for Monokine induced gamma interferon (MIG) Biomarker Activity (AID 2283063). Conditions: primary human foreskin fibroblasts; actives raise or lower the signal. In short, it runs like this: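 MIG signal, determined by ELISA, reflects 24 h chemical exposure of human skin primary fibroblasts. DMSO serves as negative control and baseline.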

Read-out in assay [14]: Matrix Metallopeptidase 1 (MMP1), MMP1 (gene 4312)
Briefly: BSK_hDFCGF_MMP1: BioMAP Diversity Plus: hDFCGF Assay for Matrix Metallopeptidase 1 (MMP1) Biomarker Activity (AID 2283064). Conditions: primary human foreskin fibroblasts; actives raise or lower the signal. Summed up: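 ELISA read-out of MMP1 from human foreskin fibroblasts (primary skin cells), 24 h post-dose. Gain or loss of signal was fitted bidirectionally versus DMSO negative control; cytotoxicity was checked by SRB in parallel cultures.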

Read-out in assay [15]: Vascular cell adhesion molecule 1 (VCAM1), VCAM1 (gene 7412)
Briefly: BSK_hDFCGF_VCAM1: BioMAP Diversity Plus: hDFCGF Assay for Vascular cell adhesion molecule 1 (VCAM1) Biomarker Activity (AID 2283065).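 As to AC50: VCAM-1 protein level quantified by ELISA after 24 h chemical exposure.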 Conditions: primary human foreskin fibroblasts; actives raise or lower the signal. Summed up: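 Cells are dosed, cultured for 24 h, then VCAM-1 is quantified by ELISA; signal increases and decreases are both fitted relative to DMSO.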

Read-out in assay [16]: Plasminogen activator inhibitor-1 (PAI1), SERPINE1 (gene 5054)
Briefly: BSK_hDFCGF_PAI1: BioMAP Diversity Plus: hDFCGF Assay for Plasminogen activator inhibitor-1 (PAI1) Biomarker Activity (AID 2283066). The following applies: primary human foreskin fibroblasts; actives raise or lower the signal. Summed up: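 Human skin fibroblast cultures receive chemical for 24 h before PAI-1 is measured by ELISA; signal changes are fitted bidirectionally against DMSO-treated wells.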

Read-out in assay [17]: Intercellular Adhesion Molecule 1 (ICAM1), ICAM1 (gene 3383)
Briefly: BSK_KF3CT_ICAM1: BioMAP Diversity Plus: KF3CT Assay for Intercellular Adhesion Molecule 1 (ICAM1) Biomarker Activity (AID 2283067). The following applies: primary human keratinocytes with fibroblasts; actives raise or lower the signal. In short, it runs like this:
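Dose the keratinocyte/fibroblast co-culture, wait 24 h, measure ICAM-1 by ELISA, then fit increases or decreases against DMSO. Cytotoxicity is checked in parallel cultures by SRB total-protein staining.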

Read-out in assay [18]: Interferon-gamma inducible Protein 10 (IP10), CXCL10 (gene 3627)
Description: BSK_KF3CT_IP10: BioMAP Diversity Plus: KF3CT Assay for Interferon-gamma inducible Protein 10 (IP10) Biomarker Activity (AID 2283068). The following applies: primary human keratinocytes with fibroblasts; actives raise or lower the signal. Summed up:
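ELISA read-out of IP-10 after 24 h chemical dosing of human skin primary co-culture (keratinocytes, foreskin fibroblasts). Gain or loss of signal relative to DMSO, bidirectional curve fit.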

The nature of assay [19]: BSK_KF3CT_SRB: Viability Assessment in the BioMAP Diversity Plus: KF3CT Assay (AID 2283069).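 Also: total protein by sulforhodamine B staining as a cytotoxicity measure; fitted for both signal gain and loss against DMSO baseline.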 The following applies: primary human keratinocytes with fibroblasts. Summed up:
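SRB read-out at 560 nm (0.1% stain, TCA-fixed cells) gauges overt cytotoxicity in a human skin keratinocyte–fibroblast co-culture 24 h post-dosing. Signal change was fitted bidirectionally relative to DMSO control.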

Read-out in assay [20]: Interleukin-1 alpha (IL1a), IL1A (gene 3552)
Briefly: BSK_KF3CT_IL1a: BioMAP Diversity Plus: KF3CT Assay for Interleukin-1 alpha (IL1a) Biomarker Activity (AID 2283070). Conditions: primary human keratinocytes with fibroblasts; actives raise or lower the signal. In short, it runs like this: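 Primary skin co-culture (keratinocytes, foreskin fibroblasts), 24 h exposure; ELISA for IL-1a; bidirectional curve fit vs DMSO.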

With `C=CC(Cl)CCl` (centres undefined), the outcome in assay [1], in [2], in [3], in [4], in assay [6] and in assay [7] was inactive. Moreover, the outcome in [8], in assay [10], in assay [11], in [12], in assay [13] and in assay [14] was inactive. For the same compound, the result in assay [15], in [16], in [17], in [18] and in assay [19] was inactive. Also, the AC50 in assay [5] is 921 nM (active); in assay [9], 20.4 µM (active); in [20], 79.7 nM (active).
`O=S(=O)(C(Cl)(Cl)Cl)C(Cl)(Cl)Cl`: in [1], the result was inactive. Also, the AC50 was 1.85 µM (active) in [2]; 2.92 µM (active) in assay [3]; 3.04 µM (active) in assay [4]; 1410 nM (active) in [5]; 2.27 µM (active) in assay [6]; 1.55 µM (active) in assay [7]. For the same compound, the AC50 in assay [8] was 3.56 µM (active); in assay [9] it was 0.0831 µM (active); in [10], 2.3 µM (active); in [11], 1.52 µM (active); in assay [12], 1.72 µM (active); in assay [13], 2.36 µM (active). The AC50 in assay [14] was 2.8 µM (active); in [15], 2.02 µM (active); in assay [16], 1.11 µM (active); in assay [17] it was 2.15 µM (active); in assay [18] it was 2.99 µM (active); in assay [19], 2.48 µM (active). Further, in [20], the AC50 was 1670 nM (active).
Turning to `Oc1c(Br)cc(Br)cc1Br`, the outcome in [1], in assay [2], in assay [3], in assay [4], in assay [5] and in assay [7] was inactive. Besides, the outcome in assay [8], in assay [10], in [11], in assay [12], in assay [13] and in [14] was inactive. The result in [15], in [17], in assay [19] and in assay [20] was inactive. The values for the AC50 in assay [6], in [16] and in [18] were 12.1 µM (active), 20 µM (active) and 31.6 µM (active), respectively.
`OCCN(CCO)CCO`: the result in [1], in [2], in [3], in [4], in assay [5] and in assay [6] was inactive. Further, the result in assay [7], in [8], in assay [9], in assay [10], in assay [11] and in [12] was inactive. Moreover, the outcome in assay [13], in assay [14], in assay [15], in assay [16], in assay [17] and in [18] was inactive. In addition, the result in assay [19] and in assay [20] was inactive.

What is called AC50 is the concentration at which the activity in the assay is half-maximal.
